Legend:
Details in all cases: concentration: 1 μM, replicates: in singlicate; n = 1
AXL = test system: AXL
BIKE = test system: T1, BIKE
T1 construct: gene BMP2K

BLK = test system: BLK
BMPR1A = test system: BMPR1A
BMPR1B = test system: BMPR1B
BMPR2 = test system: BMPR2
BMX = test system: BMX
BRAF = test system: BRAF
BRK = test system: T2, BRK
T2 construct: gene PTK6

BRSK1 = test system: BRSK1
BRSK2 = test system: BRSK2
BTK = test system: BTK
BUB1 = test system: BUB1
CAMK1B = test system: CAMK1B
CAMK1D = test system: CAMK1D
CAMK1G = test system: CAMK1G
CAMK1 = test system: CAMK1
CAMK2A = test system: CAMK2A
CAMK2B = test system: CAMK2B
CAMK2D = test system: CAMK2D
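Note: KINOMEscan kinase panel screen.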

| SMILES | %Inh (AXL) [%] | %Inh (BIKE) [%] | %Inh (BLK) [%] | %Inh (BMPR1A) [%] | %Inh (BMPR1B) [%] | %Inh (BMPR2) [%] | %Inh (BMX) [%] | %Inh (BRAF) [%] | %Inh (BRK) [%] | %Inh (BRSK1) [%] | %Inh (BRSK2) [%] | %Inh (BTK) [%] | %Inh (BUB1) [%] | %Inh (CAMK1B) [%] | %Inh (CAMK1D) [%] | %Inh (CAMK1G) [%] | %Inh (CAMK1) [%] | %Inh (CAMK2A) [%] | %Inh (CAMK2B) [%] | %Inh (CAMK2D) [%] |
| --- | --- | --- | --- | --- | --- | --- | --- | --- | --- | --- | --- | --- | --- | --- | --- | --- | --- | --- | --- | --- |
| Cc1cc(Nc2nc(-c3cccc(C)n3)nc3ccccc23)ccn1 [GW872411] | 0 | 0 | 0 | 3 | 0 | 0 | 0 | 0 | 0 | 0 | 13 | 0 | 0 | 0 | 0 | 0 | 0 | 0 | 0 | 0 |
| COc1cc(Nc2ccnc3ccc(C(F)(F)F)cc23)cc(OC)c1OC [GW577382] | 12 | 0 | 34 | 0 | 22 | 22 | 16 | 8 | 8 | 0 | 10 | 35 | 23 | 38 | 14 | 1 | 17 | 0 | 0 | 5 |
| Cl.NS(=O)(=O)c1cccc(Nc2cc(-c3ccc(F)cc3)n[nH]2)c1 [GW824645] | 0 | 0 | 23 | 7 | 0 | 45 | 0 | 33 | 0 | 0 | 0 | 0 | 36 | 0 | 0 | 0 | 0 | 0 | 0 | 0 |
| COc1cc2nccc(Nc3ccc(OCc4ccc(NC(C)=O)cc4)cc3)c2cc1OC.Cl [GW440135] | 13 | 0 | 26 | 24 | 0 | 8 | 26 | 6 | 36 | 0 | 0 | 0 | 46 | 31 | 8 | 0 | 5 | 0 | 0 | 4 |
| Nc1n[nH]c2ncc(-c3ccccc3)cc12 [SB-517081] | 0 | 17 | 13 | 2 | 0 | 34 | 0 | 0 | 24 | 0 | 0 | 0 | 34 | 58 | 40 | 17 | 18 | 0 | 0 | 11 |
| CCn1c(-c2ccoc2)nc2cnccc21 [SB-733887] | 5 | 6 | 0 | 0 | 10 | 20 | 0 | 1 | 0 | 0 | 0 | 0 | 59 | 0 | 8 | 0 | 2 | 0 | 0 | 0 |
| Nc1n[nH]c2nnc(-c3ccccc3)c(-c3ccccc3)c12 [GW554060] | 0 | 22 | 35 | 0 | 41 | 0 | 22 | 2 | 8 | 10 | 0 | 2 | 60 | 5 | 0 | 4 | 3 | 0 | 0 | 0 |
| Cn1c(=O)c(F)c(Nc2ccc(I)cc2F)c2c(=O)n(OC[C@H](O)CO)cnc21 | 10 | 30 | 9 | 0 | 0 | 0 | 0 | 0 | 2 | 0 | 15 | 0 | 0 | 0 | 8 | 0 | 0 | 4 | 12 | 9 |
| CN(C)c1cc(-c2ccc3c(N)n[nH]c3c2)nc(N)n1 [GSK2219329] | 0 | 32 | 2 | 0 | 0 | 0 | 13 | 0 | 0 | 0 | 0 | 0 | 24 | 0 | 9 | 0 | 4 | 0 | 0 | 0 |
| FC(F)(F)c1ccc(-c2ncn(CCCN3CCOCC3)c2-c2ccncc2)cc1 [SB-217780] | 40 | 13 | 4 | 7 | 0 | 39 | 1 | 0 | 4 | 13 | 7 | 0 | 0 | 35 | 23 | 3 | 0 | 0 | 0 | 3 |
| CC(C)(C)c1ccc(C(=O)Nc2cn3cc(-c4ccccc4)ccc3n2)cc1 | 0 | 0 | 0 | 8 | 0 | 0 | 13 | 0 | 0 | 0 | 0 | 0 | 0 | 6 | 0 | 0 | 0 | 0 | 0 | 0 |
| Nc1ncnc2c1ncn2-c1ccc(Cl)cc1 [AH2635] | 0 | 28 | 24 | 0 | 0 | 2 | 20 | 0 | 0 | 0 | 9 | 0 | 25 | 3 | 4 | 0 | 5 | 0 | 0 | 0 |
| CCC(=O)c1c(-c2ccccc2)c2cc(Cl)ccc2c(=O)n1Cc1cc(C(=O)NC2CC2)n(C)n1 | 0 | 0 | 0 | 0 | 0 | 9 | 4 | 62 | 0 | 0 | 0 | 15 | 6 | 0 | 12 | 0 | 20 | 0 | 0 | 0 |
| O=C(Nc1ccc2c(c1)OCO2)NC1CCN(c2ccnc(NCc3ccc(F)cc3)n2)CC1 [GSK1379859] | 2 | 7 | 43 | 0 | 0 | 0 | 3 | 0 | 4 | 0 | 0 | 0 | 7 | 0 | 16 | 0 | 16 | 0 | 0 | 7 |
| COc1ccc(-c2coc3ccc(-c4nnc(SCc5cccc(C#N)c5)o4)cc23)cc1 | 21 | 0 | 0 | 14 | 17 | 18 | 28 | 0 | 10 | 0 | 10 | 0 | 0 | 6 | 23 | 8 | 26 | 0 | 0 | 7 |
| CCC(=O)c1c(-c2ccccc2)c2cc(Cl)ccc2c(=O)n1Cc1cc(S(C)(=O)=O)n(CC(F)F)n1 | 0 | 0 | 0 | 0 | 6 | 1 | 0 | 13 | 0 | 0 | 0 | 0 | 4 | 0 | 0 | 1 | 0 | 2 | 0 | 0 |
| Cc1ccc(Oc2ccc(Nc3ncnc4cc[nH]c34)cc2C)cn1 | 25 | 4 | 0 | 34 | 1 | 13 | 20 | 0 | 0 | 10 | 19 | 19 | 0 | 0 | 34 | 0 | 16 | 0 | 0 | 0 |
| CCS(=O)(=O)c1ccc(OC)c(Nc2ncc(-c3ccc(F)cc3)o2)c1.Cl [GW591947] | 0 | 22 | 41 | 14 | 0 | 0 | 0 | 0 | 0 | 0 | 0 | 0 | 8 | 0 | 3 | 4 | 0 | 0 | 0 | 12 |
| O=C(NCc1cccs1)c1cc(C(=O)c2c(Cl)cccc2Cl)c[nH]1 [GW823670] | 0 | 19 | 28 | 7 | 0 | 15 | 0 | 0 | 0 | 0 | 0 | 0 | 0 | 0 | 0 | 0 | 0 | 0 | 0 | 0 |
| OCCCNc1nccc(-c2c(-c3cccc(C(F)(F)F)c3)nn3cc(C(F)(F)F)ccc23)n1 [GW630813] | 0 | 0 | 33 | 0 | 0 | 0 | 13 | 0 | 0 | 0 | 0 | 0 | 42 | 0 | 14 | 1 | 11 | 0 | 0 | 22 |

From publication PMC5540273 (PLoS ONE, 2017)
